According to PubChem BioAssay AID1259416 (Broad Institute, 2018):
Values joined by “and” are separate entries in the source; they are usually repeats but may differ in a detail not shown here. Equal values may be shown once. The campaign covered roughly 69,000 compounds. About 2,600 (3.8%) were called active. No stated cut-off is given here; in the data, active means activity change below about -70% (passing the limit was not always enough); inconclusive means no clear call, values can overlap the other calls. The full list was thinned out, with actives kept by preference. More than one record can exist for a structure, and the calls need not agree.

Experiment: T. gondii growth inhibition with IFN-gamma, primary screen, cell-based (AID 1259416);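 further: host cells are HeLa cells infected with Toxoplasma gondii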
Details: Toxoplasma gondii growth in IFN-gamma-treated host cells; stronger effect = lower value; concentration not given here

SMILES	activity change, negative = inhibition
Nc1cccc(CCc2nc3ccccc3[nH]2)c1	22% (inactive)
Cc1cc(C(F)F)nn1CC(=O)NCCn1ncc(-c2ccncc2)c1-c1cccs1	-65.9% (inactive)
CCCCc1ccc(S(N)(=O)=O)cc1	-51.9% (inactive)
CS(=O)(=O)Nc1ccc(-n2cnc(-c3ccccc3)c2)cn1	11.6% (inactive)
Cc1oc(-c2ccc(NC(=O)c3ccc(C(C)(C)C)cc3)cc2)nc1Cn1cccn1	-96.9% (active)
CC(C)CNC(=O)c1ccc2c(c1)C(c1ncn(C(C)C)n1)CN2C(=O)c1ccccc1 (stereo unspecified)	-46.3% (inactive)
C[C@@H]1CCCCO[C@H](CN(C)C(=O)Nc2ccccc2)[C@H](C)CN([C@H](C)CO)C(=O)c2cc(NC(=O)Nc3ccccc3)ccc2O1	72.5% (inactive)
Cn1c(=O)c(-c2nc(-c3cccs3)no2)c(O)c2ccccc21	67.9% (inactive)
Cc1cc(C)c(/C=C2\C(=O)Nc3ccccc32)[nH]1	22% (inactive) and -75.5% (active)
Cc1nn(Cc2nc(-c3ccc(NC(=O)C4CCCO4)cc3)oc2C)c(C)c1C (stereo unspecified)	33.9% (inactive)
CNS(=O)(=O)c1ccc([C@@H]2C[C@H](NC(C)=O)C[C@H](CC(C)C)O2)cc1	-22.6% (inactive)
COc1cccc(CC2(CO)CCN(c3ncnc4sccc34)CC2)c1	-61.2% (inactive)
CCOC1C2CCC1N(S(=O)(=O)c1cccc(C)c1)CCO2 (stereo unspecified)	16.8% (inactive)
C=CCNC(=O)c1c(O)c2cccnc2n(-c2cccc(F)c2)c1=O	-76.4% (active)
COc1ccccc1C(=O)Nc1ccc(N2CCN(C)CC2)cc1	-6.5% (inactive)
CCC(=O)N1Cc2cc(C(=O)NCc3cccc(F)c3)nc(-c3cccc(C4=CCCC4)c3)c2[C@H]1CCO	-51.7% (inactive)
CCCCCCCCCc1ccc(OCCOCCOCCOCCOCCOCCOCCOCCOCCO)cc1	-80.7% (active)
Cc1nc(C)n(C(=O)N2CCOCC2)n1	-8.09% (inactive)
CCc1nnc(CN(CC)C(=O)c2cccc(-c3ccc(C)o3)c2)o1	0.889% (inactive)
Cc1nn(CC(C)C)c2c1C(c1cnn3cccnc13)CC(=O)N2 (stereo unspecified)	-4.06% (inactive)
O=C(Oc1ccc(Cl)cc1)c1snnc1-c1ccccc1	-78% (active)
Cc1cccc(C2c3[nH]c4ccccc4c3CCN2C(=O)C(=O)CCc2ccccc2)n1 (stereo unspecified)	-13.8% (inactive)
Cc1noc2nc(C3CCCN(C(=O)CCc4ccccc4)C3)cc(C(F)F)c12 (stereo unspecified)	-93.3% (active)

SMILES	activity change, negative = inhibition
Cc1ccsc1CN(CCCN1CCOCC1)CC1=Cc2ccccc2OC1	97.9% (inactive)
Cc1cccc(C(=O)N2CCC3(CC2)CC(CC(=O)NCC2CC2)c2ccccc2O3)n1 (stereo unspecified)	0.492% (inactive)
CCN(CC)C(=O)[C@@H]1C[C@H](N)CN1C(=O)Cc1ccc(F)c(C)c1	3.3% (inactive)
COCCC(=O)N1CCN(CC2CC2)c2nc(C)ccc2C1	-15.5% (inactive)
CCn1nc(C)c(NC(=O)CN2CCC(Oc3ncccn3)CC2)c1C	-9.88% (inactive)
CCOCC1CN(Cc2ccc3c(c2)OCO3)Cc2cncn2C1 (stereo unspecified)	-0.275% (inactive)
O=S(=O)(NC[C@H]1[C@H](c2ccccc2)[C@H](CO)N1CC1CC1)c1ccccc1	14.7% (inactive)
CO[C@H](c1ccccc1)c1n[nH]c(Cc2ccccc2)n1	0.899% (inactive)
Cc1oc(-c2cccc(Oc3ccccc3)c2)nc1CN1[C@@H]2CC[C@H]1CNC(=O)C2	-8.53% (inactive)
CC1=CC[C@@H]2CN(C(=O)c3cc(C(C)(C)C)[nH]c(=O)n3)C[C@@H]2C1	5.83% (inactive)
COC(=O)c1cc2n(n1)CCN(S(=O)(=O)c1ccc(C)cc1OC)C2	-2.93% (inactive)
O=C(CC1CC1)N1CC[C@@H]2[C@H](CO)Nc3ccc(-c4ccc(F)cc4)cc3[C@@H]21	-30.6% (inactive)
Cc1ccc(C23CC4CC(CC(CN)(C4)C2)C3)cc1C	-89.5% (active)
CCOc1ccccc1NC(=O)C(=O)NCCc1csc(-c2cccc(F)c2)n1	-13.3% (inactive)
CN1C(=O)CCc2cc(C(=O)NCc3cccc(Cl)c3)ccc21	-50% (inactive)
Cc1cccc(C)c1NC(=O)c1nnn(Cc2nc(-c3ccccc3)oc2C)c1C	-62.3% (inactive)
O=C(NCc1cccc(Br)c1)c1nc(Nc2ccc(F)cc2)c2ccccc2n1	-65.9% (inactive)
Cc1ccc(NC(=O)NCC(c2cccnc2)c2c[nH]c3ccccc23)cc1F (stereo unspecified)	41.3% (inactive)
CN1CCN(c2ccc3nc(-c4c(N)c5c(F)cccc5[nH]c4=O)[nH]c3c2)CC1	-66.4% (inactive) and -77.3% (active)
Cc1ccccc1-c1nc2ccc(-n3cnnc3)cc2o1	-95.3% (active)
C[C@H]1CN([C@@H](C)CO)C(=O)CCCn2cc(nn2)CO[C@@H]1CN(C)S(=O)(=O)c1cccc(C#N)c1	24.6% (inactive)
Cn1c(CNC(=O)CC2CCCC2)nnc1SCc1ccccn1	2.95% (inactive)
c1ccc(N2CCN(N=C3c4ccccc4-c4ccccc43)CC2)nc1	-103% (active)

SMILES	activity change, negative = inhibition
CCOC(=O)c1nc(N2CCN(Cc3ccc4c(c3)OCO4)CC2)c2ccccc2n1	42.4% (inactive)
CC1(C)Cc2cc(-c3cncn3CCNC3CCS(=O)(=O)C3)ccc2O1 (stereo unspecified)	2.55% (inactive)
Cc1cnn(Cc2nc(-c3ccc(NC(=O)c4ccsc4)cc3)oc2C)c1	-40.9% (inactive)
CCS(=O)(=O)N1CC2(CN(C(=O)c3ccc(F)cc3)[C@@H](CO)c3c2c2ccc(OC)cc2n3C)C1	62.5% (inactive)
COc1ccccc1NC(=O)Cn1ncc2c(N3CCN(c4ccccc4)CC3)ncnc21	74% (inactive)
Cc1nc(N)nc(C)c1CC(=O)N1CCC2(CCOCC2)CC1	-82.2% (active)
N#Cc1ccc(-c2ccc([C@@H]3[C@H]4CNC[C@@H]3N4Cc3ccc4c(c3)OCO4)cc2)cc1	-70.6% (active)
O=C(CC1COCCN1)NCCC(c1ccccc1)c1ccccc1 (stereo unspecified)	-9.21% (inactive)
Cc1ccsc1-c1cn(CC2(Cn3ccnc3C)CC2)nn1	8.54% (inactive)
Cc1ccccc1NC(=O)c1ccc2ccc(N3CCN(CC4CC4)CC3)n2c1	2.07% (inactive)
Cc1c(CN(C)C(=O)COc2cccnc2)[nH]c2ccccc12	66.9% (inactive)
O=C(O)CC1CCC(c2ccc(-c3ccc(Nc4ccc(C(F)(F)F)nc4)cn3)cc2)CC1 (stereo unspecified)	-61.2% (inactive)
NC(=O)Cc1csc(NC(=O)c2ccc3nc(C(F)(F)F)[nH]c3c2)n1	-8.79% (inactive)
CNC(=O)c1ccccc1Nc1nc(Nc2ccc(N3CCOCC3)cc2OC)ncc1Cl	-72.7% (active)
CC(=O)c1c(C)nn(CCC(=O)N2CCC(c3ccccc3C(=O)O)C2)c1C (stereo unspecified)	2.53% (inactive)
COc1ccccc1-n1cc(CNC(=O)c2ccc(=O)n(C)c2)cn1	1.65% (inactive)
Cc1ccsc1CNc1cccc(C(=O)N(C)Cc2snnc2C)c1	-4.49% (inactive)
CCc1nc(CN2CCC3(CC2)C(=O)N(CCc2ccccc2)C(=O)N3C)c(C)[nH]1	-3.85% (inactive)
CC(C)(C)c1ccc(Oc2ccc(NC(=O)Cc3cccs3)cn2)cc1	-76.9% (active)
Cc1nc(OCC(=O)Nc2cccc(Cl)c2)c2ccccc2n1	-0.194% (inactive)
COc1ccc(-c2cc(C)cnc2-n2cnnc2)cn1	4.46% (inactive)
COc1ccc(CNC(=O)c2c(O)c3cccnc3n(-c3ccc(F)cc3)c2=O)cc1	85.2% (inactive)
C[C@H]1CN([C@@H](C)CO)S(=O)(=O)c2ccc(C#CC3(O)CCCC3)cc2O[C@@H]1CN(C)C(=O)Nc1cccc(F)c1	-69.9% (inactive)

SMILES	activity change, negative = inhibition
O=C1c2ccc(Nc3ccc(F)cc3F)cc2CCc2ccc(OC[C@H](O)CO)cc21	-74% (active)
COc1ccc2c(c1)NC1(CCN(S(=O)(=O)c3ccc(F)c(Cl)c3)CC1)c1cccn1-2	11.3% (inactive)
COCCN1C(=O)CCc2cc(NC(=O)CC(C)(C)C)ccc21	3.59% (inactive)
N#C/C(=C\c1ccc(O)c(O)c1)C(=O)NCc1ccccc1	5.59% (inactive)
Cc1nc2c(c(N3CCN(C(=O)c4ccccc4F)CC3)n1)CN(Cc1ccccc1)CC2	-27.3% (inactive)
CCCc1nc(C)c(CNC(=O)C2CCOC2)s1 (stereo unspecified)	-2.34% (inactive)
O=C(NCCc1c[nH]c2ccccc12)c1cc(=O)nc2sc(N3CCCC3)nn12	5.09% (inactive)
COC(=O)c1cc(NC(=O)S(=O)(=O)c2ccccc2)cc(C(=O)OC)c1	86.5% (inactive)
Cc1cccc(C2c3[nH]c4ccccc4c3CCN2C(=O)c2ccccc2C)c1 (stereo unspecified)	-84.7% (active)
C/C=C/c1ccccc1[C@@H]1[C@@H](C#N)N(c2nc(CC)cs2)[C@@H]1CO	1.59% (inactive)
COCC(=O)N1CCC2(CC1)C(=O)N(c1cncnc1)c1ccccc12	-5.94% (inactive)
O=C(Nc1ccc(F)cc1F)c1c(O)c2ccccc2n(-c2ccccc2)c1=O	24% (inactive)
Cc1cccnc1CN(C)C(=O)c1cc(CN2CCC(Cc3ccccc3)CC2)on1	9.1% (inactive)
c1ccc2c(-c3noc4c3CN(CC3CCCO3)CC4)cccc2c1 (stereo unspecified)	-4.04% (inactive)
CC1=C(C(=O)NCCCN2CCCCC2)C2(CCN(S(C)(=O)=O)CC2)OC1=O	16.4% (inactive)
Cc1cccc(-c2nc(C)c(CCNC(=O)C(=O)Nc3cccc(Cl)c3)s2)c1	-6.82% (inactive)
Cc1ccc(S(=O)(=O)Nc2cccc3c2O[C@H](CN(C)C(=O)Nc2ccc(C(F)(F)F)cc2)[C@@H](C)CN([C@@H](C)CO)C3=O)cc1	16.3% (inactive)
Nc1cc(C(F)(F)F)c(-c2cc(N3CCOCC3)nc(N3CCOCC3)n2)cn1	-74.6% (active)
COc1ccc(-c2[nH]ncc2CNC(=O)Cc2cccnc2)cc1	-20.6% (inactive)
COc1ccc(OC)c(NC(=O)N2CCc3nc(-c4ccc(C)cc4)sc3C2)c1	-112% (active)
CCOc1ccc(C2c3[nH]c4ccccc4c3CCN2C(=O)C2CC2)cc1 (stereo unspecified)	-34.9% (inactive)
CCOC(=O)CCSc1nnc(CNc2cccc(Cl)c2)n1CCc1ccccc1	19.4% (inactive)
